The values below come from PubChem BioAssay (Tox21).

Values joined by “and” are separate entries in the source; they are usually repeats but may differ in a detail not shown here. Identical values can stand only once. Results filed as inconclusive are left out. Active and inactive are the calls of the source. The call rests on the fitted dose curve; in most records, active means well fitted cell-killing curve with a large enough effect in the repeat runs; inconclusive means weak or mixed curves, or effect the other way; inactive means flat fitted curve, though single readings scatter.
On the % scale 0 is the no-effect control and ±100 the full control effect; potency means the concentration at half of the fitted maximal effect.

A short description of the assay: Human pregnane X receptor (PXR) small molecule agonists, qHTS cell viability counter screen (AID 1346977). Further: nearly all actives have a fitted effect of over 50% in size. Particulars: PXR-Luc HepG2 viability, CellTiter-Fluor, 24 h; series mostly up to 92.4 µM; activity change, negative = cytotoxicity: at the top concentration. An excerpt:
U.S. Tox21 Program National Center for Advancing Translational Sciences [NCATS] NIH Chemical Genomics Center [NCGC] U.S. Environmental Protection Agency [EPA] National Institutes of Environmental Health Sciences [NIEHS] National Toxicology Program [NTP] U.S. Food and Drug Administration [FDA] Tox21 Assay Overview: The human pregnane X receptor (hPXR) regulates the expression of several drug metabolizing enzymes and induction of these proteins is a major mechanism for developing drug resistance in cancer. One such key enzyme catalyzing the drug metabolism is cytochrome P450 3A4 (CYP3A4). Changes in CYP3A4 expression affect drug metabolism, thereby reducing the therapeutic efficacy and altering toxicological response to a drug and which finally causes adverse drug interaction. To screen Tox21 libraries for compounds that activate hPXR-mediated CYP3A4 gene expression, PXR-Luc HepG2 cells were used. Also cytotoxicity of the compounds was tested in parallel by measuring the cell viability using CellTiter-Fluor assay system in the same wells.
Tox21 Assay Protocol Summary: PXR-Luc HepG2 cells were dispensed at 2,000 per well in 5uL of assay medium containing 5% charcoal-stripped FBS into white solid bottom 1536-well plates (Corning Life Sciences, Corning, NY) using a Multidrop Combi (Thermo Scientific, Waltham, MA) dispenser. The assay plates were incubated at 37 C and 5% CO2 for 5hr, and then 23nL of compounds dissolved in DMSO and positive control were transferred using a Pintool station (Wako, San Diego, CA). The assay plates were incubated at 37C and 5% CO2 for 24hr. For cytotoxicity read, after 23hr incubation at 37C, 1uL CellTiter-Fluor reagent (Promega Corporation, Madison, WI) was added to each well of the assay plates using Flying Reagent Dispenser (FRD, Aurora Discovery, San Diego, CA). After 1hr incubation at 37C and 5% CO2, the fluorescence signal was quantified using a ViewLux plate reader (PerkinElmer, Shelton, CT).
Background: Quantitative high-throughput screening tests each substance at several concentrations.
With `O=C(Nc1cccc([N+](=O)[O-])c1)c1cc2ccccc2cc1O`, the Potency was 3.86 µM (active).
Turning to `Cc1cccc(N(C)C(=S)Oc2ccc3c(c2)C2CCC3C2)c1` (stereo not given), the “activity change, negative = cytotoxicity” value was 25.6% [at 42.5 µM] (inactive).
Consider `C=CC(=O)OCC(CO)(COC(=O)C=C)COC(=O)C=C`, for which the Potency was 17.8 µM (active) and 21.7 µM (active).
For `c1ccc(CSCc2ccccc2)cc1`, the “activity change, negative = cytotoxicity” value is 3.72% (inactive).
On to `O=Cc1cc(O)ccc1Br`, for which the “activity change, negative = cytotoxicity” value is 5.9% (inactive).
Consider `NNc1nc(-c2ccc([N+](=O)[O-])cc2)cs1`, for which the Potency is 27.3 µM (active).
Regarding `CC[C@H]1O[C@]2(CC[C@@H]1C)C[C@@H]1C[C@@H](C/C=C(\C)C[C@@H](C)/C=C/C=C3\CO[C@@H]4[C@H](O)C(C)=C[C@@H](C(=O)O1)[C@]34O)O2`, the Potency is 27.1 µM (active).
As for `Cc1nc(-c2ccc3c(c2)CCN(CCC2CCC(NC(=O)/C=C/c4ccc(F)cc4)CC2)CC3)no1` (stereo not given), the “activity change, negative = cytotoxicity” value was -0.402% [at 42.5 µM] (inactive).
Same read-out and setting: for `Cc1cc(N)c(S(=O)(=O)O)cc1Cl` the value was 15.3% (inactive).
`C[n+]1cc2c3c(ccc2c2ccc4cc5c(cc4c21)OCO5)OCO3`: the Potency was 2.91 µM (active).
As to `Cc1c(C)c2c(c(C)c1O)CCC(C)(COc1ccc(CC3SC(=O)NC3=O)cc1)O2` (stereo not given), the “activity change, negative = cytotoxicity” value is 2.34% [at 42.5 µM] (inactive).
Same read-out and setting: for `Clc1ccc(C(Cn2ccnc2)OCc2ccc(Sc3ccccc3)cc2)c(Cl)c1` (stereo not given) the value was 13.7% [at 42.5 µM] (inactive).
For the compound `CCCCCCCC[N+](CCCCCCCC)(CCCCCCCC)CCCCCCCC`, the Potency was 5.44 µM (active).
Still for that read-out and setting: for `N=C1N=C(N)c2ccccc21` the value was 27.3 µM (active).
In the case of `COC(=O)c1cc(Cl)ccc1OC`, the “activity change, negative = cytotoxicity” value is 12.5% [at 42.5 µM] (inactive).
As for `O=C(c1ccc(O)cc1O)c1ccc(O)cc1O`, the “activity change, negative = cytotoxicity” value was -15.5% (inactive).
Regarding `[Cl][Au]([Cl])[Cl]`, the Potency was 13.7 µM (active).
As to `O=c1[nH]sc2ccccc12`, the Potency was 27.3 µM (active).
On to `CCCCCCCC[P+](CCCCCCCC)(CCCCCCCC)CCCCCCCC`, for which the Potency was 2.42 µM (active).
`O=C(Oc1ccccc1)c1ccccc1C(=O)Oc1ccccc1`: the “activity change, negative = cytotoxicity” value is 3.46% (inactive).
As to `O=C1CCCc2c1cc1ccc3cccc4ccc2c1c34`, the “activity change, negative = cytotoxicity” value was -12% (inactive).
Regarding `COc1ccc(C(=O)/C(Br)=C\C(=O)O)cc1`, the Potency was 61.1 µM (active).
Take `CCCN(CCC)C(=O)C(CCC(=O)OCCCN1CCN(CCOC(=O)Cc2c(C)n(C(=O)c3ccc(Cl)cc3)c3ccc(OC)cc23)CC1)NC(=O)c1ccccc1` (stereo not given): the Potency was 18.8 µM (active).
Still for that read-out and setting: for `CCCCCCCC/C=C/CCCCCCCC1=NCCN1CCO` the value was 68.6 µM (active).
In the case of `Oc1cc2ccccc2c2ccccc12`, the Potency is 13.7 µM (active).
As for `Nc1ccc2cc(S(=O)(=O)O)cc(O)c2c1N=Nc1ccccc1C(F)(F)F`, the Potency is 61.1 µM (active).
For the compound `CCCCCCCCCCCCCCCC(=O)OC[C@H](O)[C@H]1OC(=O)C(O)=C1O`, the “activity change, negative = cytotoxicity” value is 5.16% (inactive).
As to `CCCCCOc1ccccc1/C(=C\SC)n1ccnc1`, the Potency is 23.7 µM (active).
With `O=[N+]([O-])c1cc(Cl)c(Cl)c(Cl)c1Cl`, the “activity change, negative = cytotoxicity” value was 0.407% (inactive).
Still for that read-out and setting: the figure for `CCCCN(CCCC)C(=O)N(CCCC)CCCC` is 11% (inactive).
`Cc1cc2c(cc1C(F)(F)F)N(C(=O)Nc1ccc(Oc3cccnc3C)nc1)CC2`: the Potency was 43.9 µM (active).
Regarding `CSc1cnc(C)cn1`, the “activity change, negative = cytotoxicity” value is -1.75% [at 240 µM] (inactive).
Still for that read-out and setting: for `C/C=C(\C)C(=O)OCc1ccccc1` the value was -0.67% (inactive).
Take `CN1CCN(CCC(=O)N2c3ccccc3Sc3ccc(C(F)(F)F)cc32)CC1`: the Potency is 26.6 µM (active).
Consider `CC(=O)SC[C@@H](Cc1ccccc1)C(=O)NCC(=O)OCc1ccccc1`, for which the “activity change, negative = cytotoxicity” value was 5.38% [at 42.5 µM] (inactive).
Turning to `CC1(C)CCC(C)(C)c2cc(C(=O)Nc3ccc(C(=O)O)cc3)ccc21`, the “activity change, negative = cytotoxicity” value was -2.61% (inactive).
For the compound `CCc1cc(SCc2sc(-c3ccc(C(F)(F)F)cc3)nc2CN2CCN(c3ccc(OC)cc3)CC2)ccc1OCC(=O)O`, the Potency was 54.5 µM (active).
Still for that read-out and setting: the figure for `CCCCCCCCCCCCCC[P+](CCCC)(CCCC)CCCC` (tested in a mixture with another compound) is 12.3 µM (active).
As to `CC[C@H](c1ccc(O)cc1)[C@@H](CC)c1ccc(O)cc1`, the “activity change, negative = cytotoxicity” value is -8.26% [at 42.5 µM] (inactive).
As for `COC(=O)C1=C(C)NC(C)=C(C(=O)OCCc2ccc(N3CCN(C(c4ccccc4)c4ccccc4)CC3)cc2)C1c1cccc([N+](=O)[O-])c1` (stereo not given), the “activity change, negative = cytotoxicity” value is 0.92% [at 42.5 µM] (inactive).
